A short description of test [1]: compounds altering viability of human ES cells (AID 493140; call rule not given here;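 also: cells exposed to compounds for four days before counting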). The note with it: human embryonic stem cell survival screen; stronger effect = higher value.
Test [2] can be described thus: P. berghei load reduction in hepatocytes – cell-based, HepG2, luciferase luminescence, HepG2 viability, primary screen (AID 624349; in the data active = parasite load remaining mostly below about 12%, no sharp cut-off; inactive = mostly above about 10%;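 also: 100% = mean of DMSO negative control wells on the same plate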). To be noted: P. berghei liver stage in HepG2, luciferase luminescence, concentration not given here; parasite load remaining: stronger effect = lower value; viability: measured here: HepG2 viability without parasites.
A short description of test [3]: Wnt pathway potentiators raising nuclear beta-catenin – imaging, WNT3A-conditioned medium, mouse C2C12, NPC library, primary screen (AID 1117326; in the data active = nuclear beta-catenin stimulation mostly above about 4.2%, no sharp cut-off; inactive = mostly below about 10%). The note with it: stronger effect = higher value.
Test [4] in a line: stimulators of insulin release from INS-1E, primary screen, cell-based, 5 mM glucose, NPC library (AID 1117329;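 active = compound raises insulin release from rat beta cells at 5 mM glucose, no numeric limit stated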). To be noted: rat INS-1E insulin secretion, at 10 µM, stronger effect = higher value.
Test [5] is described as follows: growth inhibition of GSK3B-pretreated HCT116 cells – cell-based, CellTiter-Glo, 0.2 to 20 µM (AID 1117336;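 active = compounds lowering colon cancer cell viability after pretreatment blocking the GSK3B kinase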). The note with it: HCT116 viability after GSK3B inhibitor, at 20 µM, stronger effect = higher value. On the technique in general: In ATP-based viability assays light output follows the ATP content of the culture.
Test [6] in a line: inhibition of endothelial tube formation, primary screen, imaging, VEGF stimulated, CD31 staining, tube area, NPC library (AID 1117340;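 active = compound that reduces growth-factor-driven endothelial tube area in a mixed cell culture, no cutoff stated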). To be noted: VEGF-stimulated ADSC/ECFC co-culture, at 10 µM, stronger effect = higher value.
Test [7] in a line: GLP1 release stimulators, primary, NCI-H716, NPC library (AID 1117341;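 active = compound raises GLP1 secretion from the human gut endocrine cells, with no numeric limit stated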). To be noted: NCI-H716 cells, at 10 µM, stronger effect = higher value.
A short description of test [8]: HCT116 colon cancer cell growth inhibition, primary screen, CellTiter-Glo luminescence, NPC library (AID 1117342;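 active = compounds that lower survival of HCT116 colon cancer cells in the luminescence readout, no numeric limit stated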). The note with it: at 20 µM (top of the series).
Test [9] can be described thus: reduced SW480 viability measured with CellTiter-Glo, NPC library, primary (AID 1117343;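 active = compounds that lower viability of the colon cancer cells in the luminescence readout, with no numeric limit stated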). The note with it: CellTiter-Glo luminescence; at 20 µM (top of the series) unless noted.
A short description of test [10]: NPC library primary testing for decreased DLD-1 cell viability via CellTiter-Glo (AID 1117346;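 active = compounds that lower survival of DLD-1 colon cancer cells in the luminescence readout, no cutoff given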). The note with it: DLD-1 viability, CellTiter-Glo luminescence; at 20 µM (top of the series).
A short description of test [11]: EMT-state selective cytotoxicity in co-culture – imaging, PC-3E GFP, TEM4-18 mCherry, primary screen (AID 1345086;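 active = compounds killing one labelled cell type while sparing the other, by normalised counts and ratio limits, not self-fluorescent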;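 as to all read-outs here: cells exposed to compound for 72 h before imaging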;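 as to red/green cell ratio (normalised): normalised mesenchymal count divided by normalised epithelial count so high means epithelial killing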). The note with it: PC-3E GFP / TEM4-18 mCherry co-culture, imaging cell counts, at 1 µM; for red/green cell ratio (normalised): actives lie on both sides, counts scaled to control wells, 1 = unselective.
Test [12] can be described thus: viability loss with induced miR-34 in A549 – imaging, A549 dox-inducible miR-34, nuclei and caspase counts, primary screen (AID 1347080). To be noted: A549 miR-34 inducible, Hoechst nuclei count, 48 h.
Test [13] is described as follows: MELAS cybrid and Rieske KO viability enhancers – cell-based, MELAS cybrids, Rieske KO mouse fibroblasts, CellTiter-Glo, primary screen (AID 1508586;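 active = mean z-score across replicates of 1.96 or higher in either the MELAS or the Rieske mutant cell line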;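 also: z relative to plate mean and SD of compound and empty wells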). To be noted: low glucose.
The target of test [14] is NAD(+) hydrolase SARM1 (Homo sapiens) (UniProt Q6SZW1). As to the kind of experiment: blocking NAD cleavage by SARM1 SAM-TIR – cell lysate, NAD-Glo luminescence (AID 1508614;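 active = compound whose remaining NAD level is above about 45 nM, limit read from the data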;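 also: higher remaining NAD means stronger inhibition of SARM1 NADase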). To be noted: SAM-TIR HEK293T lysate NADase, at 1 µM, stronger effect = higher value.
[15] abbreviates: measured here: epithelial PC-3E GFP cell survival.
Where [16] appears, read: measured here: mesenchymal TEM4-18 mCherry cell survival.
The mark [17] stands for this setting: stronger effect = lower value, cell number ratio, induced over uninduced.
[18] abbreviates: measured here: relative caspase fold change +Dox/-Dox.
Setting [19] is: measured here: total cells with miR-34 induction, stronger effect = lower value.
[20] abbreviates: measured here: total cells without miR-34 induction.
[21] abbreviates: MELAS cybrid survival, CellTiter-Glo 48 h, stronger effect = higher value.
[22] abbreviates: Rieske KO mouse fibroblast survival, CellTiter-Glo 72 h.

Molecules are shown by their SMILES. “And” between values parts separate entries of the source, which are not always exact repeats. Identical values can stand only once. The source made the active and inactive calls.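 The calls were made as follows, unless noted: active = compounds whose cell count with miR-34 switched on is under 0.7 times the count with it off; inactive = the rest.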

NAD(+) hydrolase SARM1 (Homo sapiens), sequence (Q6SZW1 whole entry, looked up): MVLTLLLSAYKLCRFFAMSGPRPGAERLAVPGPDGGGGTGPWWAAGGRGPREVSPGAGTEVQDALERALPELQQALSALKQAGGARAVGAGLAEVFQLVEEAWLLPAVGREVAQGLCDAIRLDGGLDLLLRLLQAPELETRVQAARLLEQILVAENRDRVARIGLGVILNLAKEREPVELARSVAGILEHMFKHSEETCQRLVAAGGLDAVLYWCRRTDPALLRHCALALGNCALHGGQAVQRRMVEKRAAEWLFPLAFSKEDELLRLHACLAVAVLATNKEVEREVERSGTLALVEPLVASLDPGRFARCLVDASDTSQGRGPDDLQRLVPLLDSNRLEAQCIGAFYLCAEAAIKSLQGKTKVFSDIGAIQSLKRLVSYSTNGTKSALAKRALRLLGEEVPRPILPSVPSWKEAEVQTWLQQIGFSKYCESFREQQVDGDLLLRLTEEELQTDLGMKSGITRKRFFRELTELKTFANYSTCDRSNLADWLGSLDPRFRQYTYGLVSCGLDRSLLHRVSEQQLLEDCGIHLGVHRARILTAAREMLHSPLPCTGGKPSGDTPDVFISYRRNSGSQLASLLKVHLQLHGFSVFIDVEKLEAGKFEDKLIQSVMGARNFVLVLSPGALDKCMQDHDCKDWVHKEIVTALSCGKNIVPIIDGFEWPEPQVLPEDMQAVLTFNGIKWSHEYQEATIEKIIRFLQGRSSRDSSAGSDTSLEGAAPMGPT

With `Oc1c(I)cc(Cl)c2cccnc12`, the survival in [1] is 4.42 (inactive). Also, in [2], the parasite load remaining was 11.3% (inactive) and 21.8% (inactive). Moreover, in [2], the viability is 89.4% and 95.4%. For the same compound, the nuclear beta-catenin stimulation is 55.7% (active) in test [3] (at 10 µM) and 6% in test [3] (stimulation, at 2 µM). For the same compound, the insulin secretion stimulation in [4] is -0.1% (inactive). The viability decrease in test [5] is 82% (active). In [6], the tube area decrease is 110% (active). The GLP1 secretion stimulation in test [7] was -5% (inactive). Further, the inhibition of viability in test [8] is 81.2% (active). Besides, the viability decrease (inhibition) is 127% (active) in test [9] and 97.8% (active) in [10]. In addition, the red/green cell ratio (normalised) in test [11] was 1 (inactive). Moreover, the normalised cell number in test [11] (setting [15]) and in [11] (setting [16]) was 0.99 in each case. The fold change in [12] (setting [17]) is 1.06 (inactive) and 0.786 (inactive); in [12] (setting [18]), 0.681 and 1.8. Further, the cell count in test [12] (setting [19]) was 5310 and 5470; in test [12] (setting [20]), 5010 and 6960. Also, the z-score is 0.113 (inactive) in test [13] (setting [21]) and -0.741 in [13] (setting [22]). In addition, in test [14], the remaining NAD was 10 nM (inactive).
In the case of `CC(C(=O)O)c1ccc2c(c1)Cc1cccnc1O2` (centres undefined), in test [2], the parasite load remaining was 27% (inactive). Moreover, in [2], the viability was 105%. In addition, the nuclear beta-catenin stimulation in [3] (at 10 µM) is 0.4% (inactive); in [3] (stimulation, at 2 µM), -0.1%. The insulin secretion stimulation in [4] was 4.3% (inactive). Moreover, the viability decrease in test [5] is -8.3% (inactive). Moreover, in test [6], the tube area decrease was -14.8% (inactive). Further, the GLP1 secretion stimulation in [7] was -2.7% (inactive). The inhibition of viability in test [8] is -12% (inactive). The values for the viability decrease (inhibition) in [9] and in test [10] were 18.6% (inactive) and 9.3% (inactive), respectively. Further, the red/green cell ratio (normalised) in test [11] was 0.99 (inactive). The normalised cell number in test [11] (setting [15]) came to 0.91; in test [11] (setting [16]) it was 0.9. In addition, the fold change in test [12] (setting [17]) was 1 (inactive) and 0.866 (inactive); in test [12] (setting [18]), 0.334 and 1.75. In addition, the cell count in test [12] (setting [19]) is 3140 and 9560; in test [12] (setting [20]), 3140 and 11000. For the same compound, the z-score in test [13] (setting [21]) was -0.199 (inactive) and 0.41 (inactive) and -0.18 (inactive); in [13] (setting [22]), 0.0831 and 0.15 and -0.741. Moreover, the remaining NAD in [14] was 10 nM (inactive).
As for `COc1ccc(O)cc1`, the nuclear beta-catenin stimulation in test [3] (at 10 µM) was 1.7% (inactive); in test [3] (stimulation, at 2 µM), 0.5%. For the same compound, the insulin secretion stimulation in test [4] is -1.8% (inactive). Also, the viability decrease in [5] was 12.9% (inactive). Further, the tube area decrease in test [6] is 18.7% (inactive). Besides, the GLP1 secretion stimulation in test [7] was -0.4% (inactive). For the same compound, the inhibition of viability in test [8] was -4.9% (inactive). The figures for the viability decrease (inhibition) in test [9] and in [10] were 88.2% (active) and 27.4% (inactive), respectively. Further, the red/green cell ratio (normalised) in test [11] is 1.14 (inactive). For the same compound, the normalised cell number is 1.04 in test [11] (setting [15]) and 1.18 in [11] (setting [16]). For the same compound, the fold change in test [12] (setting [17]) was 0.919 (inactive) and 0.917 (inactive); in test [12] (setting [18]), 0.877 and 0.265. The cell count in test [12] (setting [19]) is 7700 and 8110; in [12] (setting [20]), 8370 and 8840. The figures for the z-score in [13] (setting [21]) and in test [13] (setting [22]) were -0.189 (inactive) and -0.254, respectively. Further, the remaining NAD in [14] is 10 nM (inactive).
Regarding `CCCCOc1cc(C(=O)OCCN(CC)CC)ccc1N`, in test [1], the survival is 11.5 (inactive). Moreover, in test [2], the parasite load remaining was 22.4% (inactive) and 92.2% (inactive). For the same compound, in [2], the viability was 49.5% and 89.9%. For the same compound, the nuclear beta-catenin stimulation in test [3] (at 10 µM) is 1.9% (inactive); in test [3] (stimulation, at 2 µM), 3.9%. For the same compound, the insulin secretion stimulation in test [4] is 50.7% (active). Also, the viability decrease in test [5] is 45.5% (inactive). Moreover, the tube area decrease in test [6] is 14.2% (inactive). In test [7], the GLP1 secretion stimulation was 7.1% (inactive). In addition, the inhibition of viability in test [8] is 66% (active). For the same compound, the viability decrease (inhibition) in [9] was 51.8% (active); in [10], 81.6% (active). For the same compound, the red/green cell ratio (normalised) in [11] was 0.93 (inactive). Moreover, the normalised cell number came out at 1.02 in test [11] (setting [15]) and 0.95 in test [11] (setting [16]). Moreover, the fold change in test [12] (setting [17]) was 0.886 (inactive) and 0.893 (inactive) and 0.93 (inactive); in test [12] (setting [18]), 1.39 and 0.433 and 0.883. Moreover, the cell count in test [12] (setting [19]) was 8530 and 8120 and 7780; in test [12] (setting [20]), 9620 and 9090 and 8360. The z-score in test [13] (setting [21]) was 0.206 (inactive) and -0.26 (inactive) and 0.345 (inactive); in [13] (setting [22]), -0.405 and -0.149 and 0.0628. The remaining NAD in [14] was 10 nM (inactive).

Broadly, the viability is a read-out of living cells in per cent, often relative to untreated cells.
